{"source": "PubChem BioAssay AID504834", "about": "(National Center for Advancing Translational Sciences (NCATS), 2011)", "note": "In all, about 320,000 compounds went through this assay and about 22,000 (6.9%) were called active. Roughly 27% stayed inconclusive and do not appear here. Many of the other results were omitted from the sample, so actives are more common in it than they were. Values without a mark were called inactive. The call rests on the fitted dose curve; in most records, active means well fitted inhibition curve with a large enough effect; inconclusive means small, poorly fitted or top-dose-only effect, or another doubt; inactive means no such curve, though single readings can be large or run the other way. On the % scale 0 is the no-effect control and ±100 the full control effect; potency means the concentration at half of the fitted maximal effect."}
{"test": "Primary qHTS for delayed death inhibitors of the malarial parasite plastid, 96 hour incubation", "conditions": "P. falciparum luciferase reporter growth; series mostly up to 28.7 µM; activity change, negative = inhibition: at the top concentration", "description": "The goal of this screen is to discover new antimalarial compounds that act by inhibiting the development of the apicoplast in the malarial parasite Plasmodium falciparum. The biochemical processes that make this organelle essential for erythrocytic stage parasites are not well understood. However, antibiotics such as azithromycin and tetracycline, which target the apicoplast translational machinery, have a potent antimalarial effect.\nWe have developed a cell-based assay that measures parasite growth based on the expression of an integrated copy of a firefly luciferase reporter. To detect small molecules that cause this \"delayed death\" phenotype, erythrocytes infected with the luciferase-expressing parasites were incubated with compounds for either one or two generations, corresponding to 48 and 96 hours, respectively. Compounds that inhibit parasite growth in the second generation, but not the first, should be enriched in antimalarials that target the apicoplast. Growth inhibition is detected by a decrease in luciferase activity.\nAssay Provider: David Fidock and Eric Ekland, Columbia University\nKeywords: NIH Roadmap, MLPCN, MLI, MLSMR, qHTS, NCGC, qHTS, malaria, luciferase, viability\nFour microliters of infected erythrocytes (2% hematocrit, 0.05% parasitemia final concentration) in culture medium were dispensed and the plates incubated for 96 hours at 37 C in 5% CO2. Two microliters of luciferase detection reagent was added and luminescence was detected by a ViewLux (PerkinElmer) reader."}
{"smiles": "CCNC(=O)N1CCN(S(=O)(=O)c2ccc3c(c2)OCCCO3)CC1", "activity change, negative = inhibition": "-9.41%"}
{"smiles": "O=C(CN(C(=O)c1csnn1)c1cccc(Cl)c1)NC1CCCC1", "activity change, negative = inhibition": "45.8%"}
{"smiles": "Cc1cccc(C(=O)OCC(=O)Nc2ccc(F)cc2)c1", "activity change, negative = inhibition": "24.1%"}
{"smiles": "CCN(CC)S(=O)(=O)c1ccc(Cl)c(C(=O)NCCN2CCOCC2)c1", "activity change, negative = inhibition": "-25.2%"}
{"smiles": "Cc1ccc(C(=O)N/C(=C/c2cccs2)C(=O)NCC2CCCO2)cc1", "note": "(stereo not drawn)", "activity change, negative = inhibition": "32.8%"}
{"smiles": "COc1ccc(N(C)S(=O)(=O)c2cccc3nsnc23)cc1", "activity change, negative = inhibition": "24.7%"}
{"smiles": "Cc1cccc(OCCNC(=O)CSc2ccc(C(F)(F)F)cc2[N+](=O)[O-])c1", "activity change, negative = inhibition": "331%"}
{"smiles": "COc1ccc(Cc2nnnn2CC(=O)O)cc1", "Potency": "1.65 µM (active)"}
{"smiles": "COc1ccccc1N1CCN(CC(=O)Nc2ccnn2C2CCCC2)CC1", "activity change, negative = inhibition": "-16.9%"}
{"smiles": "Cc1ccc(S(=O)(=O)N2CCCCC2)cc1C(=O)N(C)CC(=O)Nc1cccc(F)c1", "activity change, negative = inhibition": "-27.7%"}
{"smiles": "COc1cccc(CNC(=O)C2CCCN(c3ncnc4c3nc3n4CCCCC3)C2)c1", "note": "(stereo not drawn)", "activity change, negative = inhibition": "23.4%"}
{"smiles": "CCOc1cccc(-c2nn3c(-c4ccccn4)nnc3s2)c1", "Potency": "8.28 µM (active)"}
{"smiles": "CCCCCN(C(=O)CCC(=O)OCCOc1ccc(OC)cc1)c1c(N)n(CCCC)c(=O)[nH]c1=O", "activity change, negative = inhibition": "-19.4%"}
{"smiles": "COc1ccc(-c2csc(Nc3ccc(O)cc3)n2)cc1", "activity change, negative = inhibition": "37.7%"}
{"smiles": "Cc1ccc(S(=O)(=O)N2CCC(C(=O)NCC3CCCO3)CC2)cc1", "note": "(stereo not drawn)", "activity change, negative = inhibition": "-25.5%"}
{"smiles": "CCCCn1c(N)c(N(CCC(C)C)C(=O)CC2OC(=O)c3ccccc32)c(=O)[nH]c1=O", "note": "(stereo not drawn)", "Potency": "4.65 µM (active)"}
{"smiles": "COc1ccccc1NC(=O)CN1CCN(S(=O)(=O)c2ccc(Br)cc2)CC1", "activity change, negative = inhibition": "31%"}
{"smiles": "CSc1ccc(NC(=O)/C=C/C(=O)O)cc1", "activity change, negative = inhibition": "10.9%"}
{"smiles": "Cc1nnc(Nc2ccccc2F)s1", "activity change, negative = inhibition": "3.63%"}
{"smiles": "CN(Cc1nc2ccccc2s1)C(=O)c1ccc(F)cc1", "activity change, negative = inhibition": "18.1%"}
{"smiles": "N#Cc1ccccc1-n1c(N)c(C(=O)N2CCCC2)sc1=S", "Potency": "3.7 µM (active)"}
{"smiles": "CCOC(=O)NN1C(=O)c2ccccc2NC1c1ccccc1O", "note": "(stereo not drawn)", "Potency": "14.7 µM (active)"}
{"smiles": "O=C(NC(Cc1ccccc1)C(=O)O)/C(=C\\c1ccccc1)NC(=O)c1ccco1", "note": "(stereo not drawn)", "activity change, negative = inhibition": "110%"}
{"smiles": "COCCCN1C(=O)c2ccc(C(=O)Nc3ccc(OC)cc3OC)cc2C1=O", "activity change, negative = inhibition": "25.7% [at 5.75 µM]"}
{"smiles": "CCN(C(=O)CSc1nnc(-c2ccc(OC(F)F)cc2)n1N)C1CCS(=O)(=O)C1", "note": "(stereo not drawn)", "activity change, negative = inhibition": "7.28%"}
{"smiles": "Cc1ccc(C)c(NC(=O)CN(C)C(=O)c2ccc3ncsc3c2)c1", "activity change, negative = inhibition": "0%"}
{"smiles": "CC(C)(C)NC(=O)C(c1ccco1)N(Cc1ccc2c(c1)OCO2)C(=O)Cn1nnc2ccccc21", "note": "(stereo not drawn)", "Potency": "14.7 µM (active)"}
{"smiles": "CC1(C)CC2CC(C)(CN2c2ncnc3ccc(Br)cc23)C1", "note": "(stereo not drawn)", "Potency": "16.5 µM (active)"}
{"smiles": "CC(=O)N1CCN(C(=O)c2cc(-c3ccc(C)o3)nc3ccccc23)CC1", "activity change, negative = inhibition": "0%"}
{"smiles": "Cc1nc2ccccc2c(=O)n1-c1ccc(Cl)cc1Cl", "activity change, negative = inhibition": "-13.5%"}
{"smiles": "CC(C)Cn1c(CN(Cc2ccccc2)Cc2ccccc2)nc2c1c(=O)n(C)c(=O)n2C", "activity change, negative = inhibition": "-10.2%"}
{"smiles": "COc1cccc(Cn2cnc3c([N+](=O)[O-])c(C)c(C)cc32)c1", "activity change, negative = inhibition": "-13.7%"}
{"smiles": "CCN(CC)S(=O)(=O)c1ccc(N2CCN(C)CC2)c(NC(=O)Nc2ccccc2F)c1", "Potency": "13.1 µM (active)"}
{"smiles": "CCOc1cc(/C=C(/C#N)c2ccc(Cl)cc2)cc(Cl)c1OCC(=O)O", "Potency": "13.1 µM (active)"}
{"smiles": "CCN(C(=O)CSc1nc(N)cc(=O)[nH]1)C1CCS(=O)(=O)C1", "note": "(stereo not drawn)", "activity change, negative = inhibition": "18.9%"}
{"smiles": "O=C(O)c1cc(S(=O)(=O)N(Cc2ccccc2)c2ccccc2)ccc1Cl", "activity change, negative = inhibition": "68.6%"}
{"smiles": "COc1ccc(CCNS(=O)(=O)c2ccc(C(=O)NCc3ccco3)cc2)cc1OC", "activity change, negative = inhibition": "11.4% [at 5.75 µM]"}
{"smiles": "CCOc1ccc(S(=O)(=O)NCc2ccc3c(c2)OCO3)cc1C", "activity change, negative = inhibition": "11.5%"}
{"smiles": "COc1cccc(CN(C)CC(=O)Nc2sc3c(c2C#N)CCC3)c1", "activity change, negative = inhibition": "-16.4%"}
{"smiles": "Cc1cc(NC(=O)c2ccccc2C)no1", "activity change, negative = inhibition": "-28.3%"}
{"smiles": "CCOC(=O)N1CCN(S(=O)(=O)c2ccc(OC)cc2)CC1", "activity change, negative = inhibition": "-14.5%"}
{"smiles": "Cc1ccc(OCCNC(=O)CCNS(=O)(=O)c2ccc(Br)cc2)cc1", "activity change, negative = inhibition": "71.1%"}
{"smiles": "Cc1cc(/C=N/NC(=O)c2cccnc2)c(C)n1CC(C)C", "activity change, negative = inhibition": "33.1% [at 5.75 µM]"}
{"smiles": "COc1cccc(-c2nn(-c3ccccc3)cc2/C=C(\\C#N)C(=O)NCCCn2ccnc2)c1", "Potency": "1.65 µM (active)"}
{"smiles": "COc1ccc(S(=O)(=O)N2CCCC(C(=O)Nc3ccc(NC(=O)c4ccccn4)cc3)C2)cc1", "note": "(stereo not drawn)", "activity change, negative = inhibition": "17%"}
{"smiles": "O=C(O)CC1(CC(=O)Nc2cccc(C(F)(F)F)c2)CCCC1", "activity change, negative = inhibition": "24.4%"}
{"smiles": "Fc1ccc(-c2ccc(NCCN3CCOCC3)nn2)cc1", "activity change, negative = inhibition": "15.4%"}
{"smiles": "CN(CC(=O)Nc1ccc(Cl)cc1)C(=O)CNC(=O)c1ccc2ccccc2c1", "activity change, negative = inhibition": "34.5%"}
{"smiles": "COc1ccc(CC2(CO)CCN(Cc3cnn(C)c3)CC2)cc1", "activity change, negative = inhibition": "34.1%"}
{"smiles": "CC1COc2ccccc2N1C(=O)c1ccc(F)cc1", "note": "(stereo not drawn)", "activity change, negative = inhibition": "3.37%"}
{"smiles": "CC(C)(C)C(=O)COC(=O)c1cc(S(=O)(=O)N2CCCCC2)ccc1N1CCOCC1", "activity change, negative = inhibition": "19.3%"}
{"smiles": "COCCN(C(=O)CCC(=O)Nc1ccccn1)C(C(=O)NCCC(C)C)c1ccc(OC)cc1", "note": "(stereo not drawn)", "Potency": "0.522 µM (active)"}
{"smiles": "CCN(CC(=O)Nc1ccccc1C(=O)NC1CC1)Cc1cccs1", "activity change, negative = inhibition": "11.3%"}
